Source: PubChem BioAssay
Rows were chosen to be rich in hits. Some 19% of all compounds tested hit in one or more screens of this group.
SARS PLpro yeast: SARS-CoV PLP inhibition in yeast; Potency, µM (doses to about 32.9 µM), inactives show top-dose activity, positive = growth rescue, hits mostly activators; S. cerevisiae expressing SARS-CoV PLpro, growth rescue; 330,000 tested, 0.19% active; calls by dose curve; note: potency is the fitted concentration of half-maximal effect; 0% is about no effect; nearly all actives have a fitted effect of over 55% in size
Pf growth 96h: inhibits malaria parasite growth, 96 h; 320,000 tested, 6.9% active; Potency, µM (top dose mostly 28.7 µM), for the others: top-dose activity change, negative = inhibition, actives largely listed as inhibitors; AID 504834; P. falciparum luciferase reporter growth, 96 h; note: potency is the fitted concentration of half-maximal effect; % is set by controls: 0 for no effect and ±100 for the full control effect
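Two parasite generations (96 h, 37 C, 5% CO2) of compound exposure in infected erythrocytes (0.05% parasitemia, 2% hematocrit). Luciferase-reporter P. falciparum; decreased luminescence indicates inhibited growth, aimed at apicoplast-acting delayed death.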
Pf growth 48h: inhibits P. falciparum growth in the first generation, 48 h. Potency, µM (series often up to 28.7 µM), for inactives: top-dose activity change, negative = inhibition, most hits filed as inhibitors. P. falciparum luciferase growth in erythrocytes, 48 h. AID 504832. 310,000 tested, 5.9% active; note: potency is the fitted concentration of half-maximal effect; % is set by controls: 0 for no effect and ±100 for the full control effect
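Luciferase-expressing parasites in RBCs, 2% Hct / 0.1% parasitemia final; RPMI 1640 + 0.5% Albumax; 37 C, 5% CO2, one generation; luminescence read-out, lower signal = inhibition.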
Shiga inhibitor: Shiga toxin inhibition; inhibition, % at 38.7 µM; AID 2315; 290,000 tested, 9.2% active; Vero cells, Shiga toxin protein synthesis inhibition reporter; in the data active = inhibition mostly above about 28%, no sharp cut-off; inactive = mostly below about 43%; note: 0% is about no effect
AMA1-RON2 inh: AMA1-RON2 (P. falciparum) interaction inhibition | AlphaScreen AMA1-biotinylated RON2 peptide binding | Potency, µM (highest dose often 58.2 µM), for the others: at the top dose activity change, negative = inhibition, hits mostly inhibitors | 360,000 tested, 0.2% active;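 note: potency is the fitted concentration of half-maximal effect; 0% = vehicle wells and -100% = peptide control; nearly all actives have a fitted effect of over 45% in size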
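AMA1 (3D7) with his tag at 25 nM final met compounds first, then biotinylated RON2 peptide at 25 nM; detection used donor plus acceptor beads, 10 µg/mL apiece, read by AlphaScreen after 30 min at room temperature.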
Cycloheximide cs: affects cycloheximide protein synthesis inhibition readout, counter-screen. cell reporter, cycloheximide protein synthesis inhibition counterscreen. max response, %. 300,000 tested, 12% active; in the data active = max response mostly above about 13%, no sharp cut-off; inactive = mostly below about 14%; note: read at 38.3 µM for the half of the compounds with a filed dose; 0% is about no effect
Starred values were filed as active, the others as inactive; u = inconclusive; x = no result given; + = active, no number; ! = not confirmed by another sample; [ ] = dose if it differs, or a comment. Unless noted, calls come from the whole dose curve; as a rule, active = well fitted curve in the direction sought with a large enough effect; inconclusive = small, poorly fitted or top-dose-only effect, or another doubt; inactive = no such curve, though single readings can be large; an effect the other way counts as inactive or inconclusive.

SMILES	SARS PLpro yeast	Pf growth 96h	Pf growth 48h	Shiga inhibitor	AMA1-RON2 inh	Cycloheximide cs
CC(C)OC(=O)CSc1nnc2c(n1)[nH]c1ccc(F)cc12	-2.1%	13.1µM*	5.86µM*	-13.5	0.0%	-2.4
Cc1ccc(OCCN2C(=O)CSC2=O)cc1	-1.9%	3.6%	5.5%	20.1	1.0%	22.4*
CC(NC(=O)c1noc2c1CCCC2)c1ccccc1 (stereo not given)	7.6%	u	1.0%	65.4	-5.5%	13.6
Cc1ccc(C(=O)NCC(=O)OCC(=O)NCC(F)(F)F)cc1	-2.5%	8.3%	10.7%	-5.5	1.5%	17.6*
CCSc1nc(C)nc2sc(C)c(C)c12	-0.6%	52.8%	-27.1%	-2.2	5.2%	-7.7
O=C(C[n+]1ccc(-c2cc(C(=O)Nc3cccc(C(F)(F)F)c3)c3ccccc3n2)cc1)c1cccc([N+](=O)[O-])c1	-2.4%	3.29µM*	u	-2.0	u	0.8
CCC(=O)N/N=C/c1ccc(OS(=O)(=O)c2ccccc2)cc1	2.6%	u	10.4µM*	-9.5	5.1%	-1.8
CCCCOC(=O)c1ccc(NC(=O)CSc2nncn2C)cc1	-0.3%	-13.9%	27.3%	41.5	34.2%	25.1*
COC(=O)c1ccccc1NC(=O)c1cc(OC)cc(OC)c1	-1.7%	-10.7%	-8.1%	-2.3	13.7%	-2.5
COc1ccccc1/C=C1\Oc2cc(OC(=O)N3CCOCC3)ccc2C1=O	-1.3%	1.3%	3.6%	-0.2	20.0%	2.0
Cc1ccc(CNC(=O)CSc2ccc(-c3cccs3)nn2)cc1	18.6%	-29.9%	2.8%	-5.8	12.7%	0.3
CCOc1ccc(C(=O)Nc2ccc(S(=O)(=O)Nc3nccc(C)n3)cc2)cc1OCC	4.1%	8.28µM*	-27.4%	-9.7	3.4%	-4.5
O=C(CNC(=O)c1ccco1)Nc1ccc(OC(F)F)cc1	6.0%	3.8%	1.5%[0.00184 µM]	-7.9	38.1%	-7.2
CC(=O)c1ccc(NC(=O)c2noc(C)c2[N+](=O)[O-])cc1	-2.8%	22.6%	-2.2%	63.1*	2.1%	31.2*
CC(C)Oc1ccc(C(=O)NCc2cccs2)cc1	-3.1%	23.3%	x	36.2*	6.6%	50.1*
Cc1cc2oc(=O)cc(CN3CCC(C)CC3)c2c(C)c1Cl	-0.3%	-7.1%	-5.4%	-1.6	10.2%	11.5
CC(=O)Nc1ccn(C2OC(C(COC(C)=O)NC(=O)C(COCc3ccccc3)NC(=O)OC(C)(C)C)C(OC(C)=O)C2OC(C)=O)c(=O)n1 (stereo not given)	x	x	x	-3.8	x	-0.7
COC(=O)c1sccc1NC(=S)Nc1cc(C)ccc1OC	1.3%	38.4%	u	-3.6	93.8%	-3.8
COC(=O)C[C@H]1c2cc(C(F)(F)F)ccc2S(=O)(=O)N1c1ccc(N(C)C)cc1	x	x	x	x	-15.4%	x
CCOC(=O)c1c(C)[nH]c(C(=O)N2CCCC(C(=O)c3cccc(OC)c3)C2)c1C (stereo not given)	0.6%	-13.2%	-0.6%	-7.9	-5.0%	2.0
COc1ccccc1N(CC(=O)NCC1CCCO1)C(=O)CNS(=O)(=O)c1ccccc1 (stereo not given)	0.3%	24.1%	u	14.4	-15.3%	-1.7
N#Cc1ccc(-c2csc(NC3=NCCCCC3)n2)cc1	-7.0%	-41.4%	-8.1%	73.2*	35.4%	19.8*
CCc1ccccc1OCC(=O)OCC(=O)N1CC(=O)Nc2ccccc21	2.7%	18.3%	15.1%	-3.3	10.0%	-2.2
COc1ccc(N2CCN(C(=O)c3cn(CC4CCCCC4)nn3)CC2)cc1	4.2%	u	-0.3%	20.2	-4.8%	13.0
Cc1cc(C)n2c(SCc3cccs3)nnc2n1	-4.6%	x	19.3%	+	1.4%	15.4*
SMILES	SARS PLpro yeast	Pf growth 96h	Pf growth 48h	Shiga inhibitor	AMA1-RON2 inh	Cycloheximide cs
CSc1nc(-c2ccccc2)c(C#N)c(=O)n1C	-0.4%	18.1%	-12.1%	-10.8	0.1%	-4.7
Cc1ccc(SCC(=O)OCc2csc(CC(=O)Nc3ccccc3C)n2)cc1C	-2.8%	-22.8%	u	x	54.7%	x
COC(=O)c1[nH]c2c(c1C)C(=O)CC(c1ccccc1)C2 (stereo not given)	u	1.4%	u	-2.3	-6.4%	-1.6
CC(=O)Nc1ccc2nc(SCC(=O)O)sc2c1	3.1%	x	22.2%	-4.5	-19.2%	-1.4
CC1CCN(C(=O)COC(=O)Cc2ccc(Br)cc2)CC1	0.1%	30.3%	11.0%	-3.8	-7.0%	34.6*
Cc1ccc(N2CCN(C(=O)C(=O)c3cccc(Br)c3)CC2)cc1	x	x	x	x	-25.3%	x
CC(=O)c1nc(N2C(=O)CC(Cc3ccccc3)C2=O)sc1C (stereo not given)	-10.7%	23.6%	-10.9%	11.5	-6.7%	18.1
Cc1c(C#N)c(NC(=O)C(C)C)n(Cc2ccccc2)c1C	0.4%	u	-11.2%	9.2	-1.5%	-5.0
COc1ccccc1-c1sc2ccccc2c1C#Cc1ccc(N(C)C)cc1	6.4%	x	x	x	40.1%	x
O=C1c2cccc3c(N4CCCCC4)ccc(c23)C(=O)N1CCO	-11.1%	u	13.4%	75.6	-17.5%	42.3*
CN1CCC(=C2c3ccccc3C=Cc3ccccc32)CC1	4.6%	u	11.7µM*!	-8.2	-9.4%	-4.4
O=C(c1cn(Cc2ccccc2)nc1-c1ccccc1)N1CCN(c2ccccn2)CC1	3.3%	u	14.7µM*	x	-4.0%	x
COc1cccc(C(=O)Nc2ccc(C(=O)NCC(C)C)cc2)c1	1.4%	38.8%	-9.0%	12.0	-5.6%	-5.5
Cc1cc(C)c[n+](-c2nc([O-])sc2C=O)c1	2.7%	-20.7%	33.2%	-5.5	-6.3%	-4.2
Cc1ccc(-n2nc(-c3ccccc3)cc2Nc2ccccc2N)cc1	-31.5%	-99.5%	u	3.8	-23.0%	-1.5
CCc1cccc(CC)c1N(COC)C(=O)Cn1c(C(C)O)nc2ccccc21 (stereo not given)	-4.1%	9.28µM*	0.0%	30.8	-2.0%	0.7
CC(Oc1ccccc1)C(=O)Nc1ccccc1F (stereo not given)	-3.7%	x	8.3%	-4.8	2.9%	-0.5
CC1Cc2ccccc2N1C(=O)CSc1nnc2c(n1)[nH]c1ccc(F)cc12 (stereo not given)	-4.3%	-90.0%	1.47µM*	-0.4	-19.8%	4.6
C=CCOc1ccc(CNCc2cccnc2)cc1	0.5%	u	19.3%	14.8	-3.2%	8.5*
CN(C)c1ccc(NC(=O)CCCc2ccccc2)cc1	-6.5%	x	104.5%	100.2*	-8.4%	35.9*
Cc1ccnc(NS(=O)(=O)c2ccc(NC(=O)C(C)(C)C)cc2)n1	1.3%	48.1%	1.85µM*	-1.5	-12.2%	-2.2
CN1CCN(C(=O)CCN2C(=O)c3ccccc3C2=O)CC1	0.4%	3.7%	55.9%	1.2	-1.3%	0.8
